# High-throughput results as filed in PubChem BioAssay.
# The sample as a whole holds a higher share of hits than the screen did.
# Cycloheximide cs: Cycloheximide Counterscreen for Small Molecule Inhibitors of Shiga Toxin; cell reporter, cycloheximide protein synthesis inhibition counterscreen; max response, %; 300,000 tested, 12% active; AID 2314, 2010; in the data active = max response mostly above about 13%, no sharp cut-off; inactive = mostly below about 14%; also: read at 38.3 µM for the half of the compounds with a filed dose; 0% is about no effect
# Tb PYK inh: qHTS of Trypanosoma Brucei Inhibitors; pyruvate kinase (Trypanosoma brucei), Q57TT1; TbPYK enzyme, Kinase-Glo Plus ATP luminescence, 45 min; Potency, µM (highest dose often 76.8 µM), inactives show top-dose activity, negative = inhibition, hits mostly inhibitors; 410,000 tested, 0.12% active; also: potency is read from the fitted curve at half-maximal effect; % is scaled to controls: 0 for no effect and ±100 for the full control effect; nearly all actives have a fitted effect of over 50% in size
#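 ADP (130 uM final) triggers the TbPYK reaction after compound addition; incubation is 45 min at room temperature. Kinase-Glo Plus is then added and luminescence imaged. Normalized data are fitted to concentration-effect curves.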
# LmPK inhibitor: qHTS Assay for Inhibitors of Leishmania Mexicana Pyruvate Kinase (LmPK); 290,000 tested, 0.37% active; Potency, µM (doses to about 57.5 µM), for the others: at the top dose activity change, negative = inhibition, usual class: inhibitors; Q27686; purified LmPK, Kinase-Glo ATP luminescence, 1 h; also: potency is read from the fitted curve at half-maximal effect; % is scaled to controls: 0 for no effect and ±100 for the full control effect
# Target sequence (Q27686 whole entry, looked up): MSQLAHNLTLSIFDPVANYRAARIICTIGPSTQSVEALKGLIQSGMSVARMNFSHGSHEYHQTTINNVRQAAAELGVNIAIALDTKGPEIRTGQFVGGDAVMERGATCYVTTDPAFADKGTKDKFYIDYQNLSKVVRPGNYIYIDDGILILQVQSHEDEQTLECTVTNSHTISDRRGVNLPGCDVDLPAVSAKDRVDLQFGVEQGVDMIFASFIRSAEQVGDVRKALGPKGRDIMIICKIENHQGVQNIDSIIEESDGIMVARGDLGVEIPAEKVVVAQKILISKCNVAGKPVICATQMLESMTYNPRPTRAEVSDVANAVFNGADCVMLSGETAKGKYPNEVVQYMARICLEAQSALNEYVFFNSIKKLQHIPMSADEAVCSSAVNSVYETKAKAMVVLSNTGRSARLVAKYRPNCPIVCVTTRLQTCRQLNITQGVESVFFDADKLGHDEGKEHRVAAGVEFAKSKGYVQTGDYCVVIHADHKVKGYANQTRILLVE
#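 Pyruvate kinase activity monitored as ATP production (luciferase luminescence). Conditions: 0.1 nM enzyme, 0.5 mM PEP, 0.1 mM ADP, 1 h, RT; normalized against uninhibited and no-enzyme wells.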
# Shiga inhibitor: A qHTS for Small Molecule Inhibitors of Shiga Toxin; Vero cells, Shiga toxin protein synthesis inhibition reporter; 290,000 tested, 9.2% active; inhibition, % at 38.7 µM; in the data active = inhibition mostly above about 28%, no sharp cut-off; inactive = mostly below about 43%; also: 0% is about no effect
# RE007 growth inh: qHTS Assay for Inhibitors of the HIV-1 protein Vpr | S. pombe RE007 Vpr strain, BacTiter-Glo ATP luminescence, 24 h | Potency, µM (doses to about 92.2 µM), for inactives: at the top dose activity change, negative = less growth, usual class: inhibitors | 360,000 tested, 0.21% active; active = well fitted falling curve with a large enough effect; inconclusive = small, poorly fitted or top-dose-only effect; inactive = no such curve, though single readings can be large or run the other way; also: potency is read from the fitted curve at half-maximal effect; % is scaled to controls: 0 for no effect and ±100 for the full control effect; nearly all actives have a fitted effect of over 50% in size
#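 Fission yeast strain RE007, carrying one chromosomally integrated HIV-1 vpr copy, was seeded at OD 0.01 in PMG+AL medium with 23 nL pinned compound. After 24 h at 30 °C and 99% humidity, viability was read by BacTiter-Glo luminescence.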
# FBPA Giardia inh: qHTS Assay for Inhibitors of Fructose-1,6-bisphosphate Aldolase from Giardia Lamblia; A8B2U2; purified Giardia FBPA; Potency, µM (top dose mostly 59.6 µM), for the others: top-dose activity, negative = inhibition, usual class: inhibitors; 290,000 tested, 0.71% active; also: potency is read from the fitted curve at half-maximal effect; % is scaled to controls: 0 for no effect and ±100 for the full control effect; nearly all actives have a fitted effect of over 55% in size
#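 Giardia FBPA (40 nM reagent) was preincubated 10 min at RT with compound (up to 57.5 uM final), then substrate plus GAPDH/TPI/NAD/arsenate coupling system with diaphorase/resazurin was added; resorufin fluorescence (525/598 nm) was read after 20 min.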
# Numbers without * were called inactive; ? = inconclusive; . = no result given; [ ] = remark or other dose. Unless noted, calls follow the shape of the dose curve; as a rule, active = well fitted curve in the direction sought with a large enough effect; inconclusive = small, poorly fitted or top-dose-only effect, or another doubt; inactive = no such curve, though single readings can be large; an effect the other way counts as inactive or inconclusive.
SMILES,Cycloheximide cs,Tb PYK inh,LmPK inhibitor,Shiga inhibitor,RE007 growth inh,FBPA Giardia inh
CCC(C)C(NC(=O)OC(C)(C)C)C(=O)NC1COC2CC(n3cc(F)c(=O)[nH]c3=O)OC12 (stereo unspecified),-1,.,.,6,.,1%
CC1(C)C(=O)C(c2ccccc2)=C2CN3C(=O)N(CCc4ccccc4)C(=O)C3(Cc3ccc(C(F)(F)F)cc3)C=C21 (stereo unspecified),.,.,.,.,.,-4%
Cc1ccc(C)c(Cn2c(=O)n(Cc3ccccc3)c(=O)c3sc4ccccc4c32)c1,.,0%,.,.,.,.
COC(=O)c1nnc(C(=O)NCc2ccccc2)c2[nH]c3ccccc3c12,.,.,.,.,.,-1%
COC(=O)c1sccc1NC(=O)Nc1ccc(OC)cc1,35*,?,?,108*,?,-16%
C=CCn1c(SCC(=O)Nc2cccc(OC)c2)nnc1-c1cccnc1,19*,2%,1%,-48,-1%,-16%
CN(C)c1ccc(C(=O)OCC(=O)c2cccs2)cc1,45*,-8%,2%,71*,0%,3%
OC(CN1CCN(c2ccccc2F)CC1)c1ccc(F)cc1 (stereo unspecified),9.9*,4%,4%,12,95%,-6%
Cc1n[nH]c(=O)nc1N/N=C/c1ccco1,11,-15%,?,28*,-14%,?
COc1ccc(-c2cc3nc[nH]c(=O)c3s2)cc1,35*,-11%,-17%,67,-17%,0%
COc1cc2ncnc(NCc3ccc(Cl)cc3)c2cc1OC,0,4%,0%,-5,-2%,8%
COC(=O)c1cc(NC(=O)c2ccoc2C)cc(C(=O)OC)c1,-4,1%,-3%,-5,-5%,?
Fc1ccc(-c2noc(C3CCN(Cc4cccnc4)CC3)n2)cc1,19*,1%,-2%,28*,8%,3%
COc1ccc(CNC(=O)C2CCN(C(=O)N3CCOc4ccc(Cl)cc43)CC2)cc1,.,3%,.,.,.,.
Cc1onc(-c2ccccc2Cl)c1C(=O)Nc1nc2c(s1)CCCC2,69*,1%,8%,127*,4%,0%
CN(C)S(=O)(=O)c1ccc(C(=O)NCCSc2ccccc2)cc1,48*,-2%,6%,151*,7%,1%
Cc1ccccc1-n1c(-c2csc3ccccc23)n[nH]c1=S,0,?,14µM*,13,1%,7%
CCNc1nc(NC(C)C)nc(SCCOc2ccc(C)cc2)n1,10,2%,0%,16,-18%,-1%
COc1ccc(NC(=O)COc2ccc(/C=N/O)cc2OC)cc1,31*,0%,3%,52*,-4%,-5%
O=C(Nc1ccc(F)cc1F)NC1CCCCCCC1,37*,-5%,7%,96*,2%,.
CC(C)Cc1csc(NC(=O)c2ccc(Cl)cc2)c1C(=O)O,-2,-12%,-2%,-6,21%,-22%
Cc1ccc2c(CN(C)Cc3ccccc3)cc(=O)oc2c1C,44*,-3%,3%,46*,4%,2%
O=C(c1ccc(F)cc1)n1nc(-c2ccccc2)nc1NCc1ccc(F)cc1,.,-1%,.,.,.,.
Nc1c(C(=O)Nc2ccc(F)cc2)nnn1-c1cccc(C(F)(F)F)c1,15*,3%,-5%,21,12%,0%
CC1CCCN(C(=O)COc2ccc(-c3ccccc3)cc2)C1 (stereo unspecified),17,0%,4%,40*,-18%,0%
SMILES,Cycloheximide cs,Tb PYK inh,LmPK inhibitor,Shiga inhibitor,RE007 growth inh,FBPA Giardia inh
Cc1cc(C)n2nc(-c3ccc(F)cc3)cc2n1,.,-5%,.,.,-5%,.
COCCNC(=O)CCCn1c(SCC(=O)c2ccc(F)cc2)nc2c(sc3ccccc32)c1=O,.,4%,.,.,.,.
O=C(Cc1ccc(Cl)c(Cl)c1)N1CCOCC1,8,0%,3%,35*,11%,1%
COc1ccc(/C=C/C(=O)C2(O)CCCCC2)cc1,19*,-3%,2%,47*,?,-2%
Oc1ccccc1/C=N/Nc1nn[nH]n1,-3,-13%,-12%,15,21%,?
COc1ccc(-c2nc3scc(CCNS(=O)(=O)c4ccc5c(c4)OCCO5)n3n2)cc1OC,.,0%,.,.,.,.
CC1CCCN(CCCOc2ccc(Cl)cc2Br)C1 (stereo unspecified),37*,-11%,-6%,103*,-12%,-23%
CN(Cc1ccc(C(C)(C)C)cc1)c1cccc2ccccc12,.,0%,.,.,.,.
c1ccc(CCNc2nnnn2-c2ccccc2)cc1,24*,0%,6%,30,0%,6%
CCCCc1nn2c(=O)cc(COC(=O)c3ccc(NC(=O)c4cccc(OC)c4)cc3)nc2s1,.,4%,.,.,.,.
CCOC(=O)C1CCCN(C(=O)CSc2nc(C)cc(C)n2)C1 (stereo unspecified),-7,2%,0%,-9,-17%,-4%
C=C1C2=CC(=O)OC(c3ccoc3)[C@]2(C)CCC1[C@]1(C)C=CC(=O)C(C)(C)C1CC(=O)OC (stereo partly specified),.,.,.,.,.,-12%
COc1ccc(/C=N\NC(=O)C2=NNC(=O)C2C)cc1 (stereo unspecified),25*,-7%,-27%,42*,11%,-14%
Cc1ccsc1/C=N/NC(=O)Nc1ccccc1,31*,4%,-2%,57*,-11%,-3%
CCC(Sc1nc2nccnc2c(=O)n1Cc1ccc(Cl)cc1)C(=O)NC1CCCCC1 (stereo unspecified),.,6%,.,.,.,.
COCCN1CCN(C(=O)c2cc(COc3ccc(Cl)cc3OC)on2)CC1,58*,-15%,-12%,94*,7%,.
CCOC(=O)c1sc(NC(=O)C(CC)OC(=O)c2ccco2)nc1C (stereo unspecified),16*,3%,1%,13,-7%,-6%
O=C(NC(=S)Nc1nc(-c2ccccc2)cs1)c1ccco1,3,1%,2%,16,-14%,-17%
CC(CCC(=O)O)C1CCC2C3CC[C@@H]4CCCC[C@@]4(C)C3CC[C@@]12C (stereo partly specified),.,.,.,.,.,13%
CCc1cc(C(=O)c2ccc(OC)cc2)c(N)s1,8,-3%,-7%,22,-6%,-7%
CC(C)C(=O)NC(c1ccccc1)c1cc([N+](=O)[O-])c2cccnc2c1O (stereo unspecified),1,-7%,6%,-14,?,?
CCCCOc1ccc(-c2cc(C(=O)NNC(=S)NCC)c3ccccc3n2)cc1,-6,-10%,-26%,-17,63µM*,-11%
CNC(=O)N(O)C1N(/N=C/c2ccccc2O)C(=S)SC1(C)C (stereo unspecified),15*,1%,7%,28,5%,-14%
NC(=S)N/N=C/c1ccccc1,-5,0%,0%,-13,-19%,?
N=C1SCC(=O)N1c1ncc(Cc2cccc(Cl)c2)s1,-8,-3%,-5%,-22,18µM*,-21%
